In all, about 33,000 sequences were measured (“E-score (-0.5 to 0.5)”: median about -0.01, highest 2% from about 0.26 on). The entries come from a sample that favours the highest values as a whole.
These sequences were tested against Ste12 (UniProt P13574) (assay: PBM E-score (8-mer binding enrichment) (E-score (-0.5 to 0.5)); higher = stronger / more preferred TF binding). Conditions: protein concentration: 200 nM; construct: GST-DNA-binding domain.
Experimental: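 Universal 'all 10-mer' protein binding microarrays (Agilent AMADID 015681) probed with GST-tagged S. cerevisiae TFs (full-length or DBD) made by in vitro transcription/translation (PURExpress), about 100-200 nM. Bound TF was detected with fluorescent anti-GST. Each ungapped 8-mer (which stands for itself and its reverse complement) is scored by the PBM enrichment score (E-score), a modified Wilcoxon-Mann-Whitney statistic from -0.5 to +0.5, computed with the Universal PBM Analysis Suite. Scale: above 0.35 generally sequence-specific binding.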

Sequence of UniProt P13574 (P13574 whole entry, the tested form may be a part): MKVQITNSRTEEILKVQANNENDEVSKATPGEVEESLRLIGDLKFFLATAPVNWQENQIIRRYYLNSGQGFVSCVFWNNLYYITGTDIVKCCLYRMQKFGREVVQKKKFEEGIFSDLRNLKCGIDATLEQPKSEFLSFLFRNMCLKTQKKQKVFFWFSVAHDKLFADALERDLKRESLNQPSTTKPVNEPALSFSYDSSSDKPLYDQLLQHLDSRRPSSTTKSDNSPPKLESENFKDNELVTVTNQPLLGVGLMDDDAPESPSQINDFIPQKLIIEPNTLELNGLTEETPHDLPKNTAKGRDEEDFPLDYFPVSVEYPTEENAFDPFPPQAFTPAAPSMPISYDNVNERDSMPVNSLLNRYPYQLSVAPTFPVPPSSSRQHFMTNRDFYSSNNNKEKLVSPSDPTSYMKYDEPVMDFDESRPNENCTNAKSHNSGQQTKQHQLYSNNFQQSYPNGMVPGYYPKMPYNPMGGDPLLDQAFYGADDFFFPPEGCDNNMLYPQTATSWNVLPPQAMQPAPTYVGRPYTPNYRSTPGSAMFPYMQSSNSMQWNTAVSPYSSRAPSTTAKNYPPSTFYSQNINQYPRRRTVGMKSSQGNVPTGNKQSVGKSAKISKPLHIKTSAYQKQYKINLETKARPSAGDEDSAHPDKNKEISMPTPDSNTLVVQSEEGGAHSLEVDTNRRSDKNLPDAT

| Sequence | PBM E-score |
| --- | --- |
| CATTCGAA | 0.11 |
| ACAGAAGG | -0.173 |
| ATCGAAAC | 0.324 |
| GAAATAAA | 0.282 |
| AGTGAGCG | -0.176 |
| ACATGGAC | -0.00801 |
| GTTTTTTA | 0.149 |
| GATTAAAA | 0.234 |
| ATTTAAAG | 0.275 |
| AGACCACA | -0.0546 |
| ACATCTGA | -0.24 |
| GTTTGACA | 0.0294 |
| AAGTTTTA | 0.287 |
| CTCCTCAG | -0.11 |
| CAAAATTA | 0.247 |
| AACTACTT | -0.00699 |
| CAGTTTCA | 0.374 |
| CGGAGAAG | -0.00086 |
| GAGATGGA | -0.167 |
| ATGTAACC | 0.143 |
| GAATATAA | 0.161 |
| ACTTTTAG | 0.101 |
| GGGCATAA | 0.218 |
| CGCTCCAG | 0.0315 |
| AGTAGGCG | -0.256 |

| Sequence | PBM E-score |
| --- | --- |
| ACCCAGAT | 0.0125 |
| GGCTCACC | -0.244 |
| ATTTATAC | 0.195 |
| ACTTTTAA | 0.164 |
| CGCGGGAA | 0.161 |
| AAGCAGAA | 0.109 |
| ATATTAAG | 0.109 |
| CTTTGTTC | 0.227 |
| AACGACCC | -0.126 |
| CTGTGAAA | 0.322 |
| CCCGTCAC | 0.0322 |
| CGGAATAC | 0.134 |
| GTGCGCAA | -0.0274 |
| GGTCCATA | -0.111 |
| AGTCCATC | -0.306 |
| ACCACCCG | -0.106 |
| CGTGAAAC | 0.364 |
| CAAAAAAA | 0.352 |
| CGCTGGCA | 0.00792 |
| CCCTGAAC | 0.0241 |
| CCATTTTA | 0.267 |
| CAAATATA | 0.0746 |
| TCGTTGCA | -0.0015 |
| AGTATATG | 0.143 |
| ACGTTTCA | 0.48 |

| Sequence | PBM E-score |
| --- | --- |
| TCCCTCCA | -0.191 |
| GCGTAAAA | 0.163 |
| ACCACCCC | 0.0858 |
| CCCTCCCG | 0.0504 |
| TACTGGAA | 0.182 |
| GCGTGAAC | -0.0471 |
| CGCCTAGC | -0.0616 |
| CTGTTTGA | 0.308 |
| AAATATTA | 0.352 |
| AGAGGGAG | -0.106 |
| ATGCGCAC | 0.0144 |
| CAAACGTA | -0.052 |
| CCAATAAA | 0.148 |
| CAACTGTA | -0.0454 |
| GTCTCAAA | 0.218 |
| CTATGATA | -0.0247 |
| ATCAGCCA | -0.0331 |
| GACTGCCA | 0.107 |
| AGAAGACT | -0.22 |
| GAGCTGGC | -0.0837 |
| AAACACCT | 0.104 |
| CGCCCCAC | 0.272 |
| TGGCATAA | 0.307 |
| AACTTATT | 0.333 |
| GATACATC | 0.0608 |

| Sequence | PBM E-score |
| --- | --- |
| AGGAGGGA | -0.0567 |
| ACATATTA | 0.193 |
| AAAACCGA | 0.115 |
| GATGGGCA | -0.0542 |
| CGCTCTTC | 0.00173 |
| GTGTTTAA | 0.155 |
| CATCAAAA | 0.221 |
| ATTAAAAC | 0.313 |
| AAAACAAG | 0.104 |
| GCGTTTCA | 0.476 |
| GACTTAGA | -0.272 |
| CGGGTTTA | 0.304 |
| CCTTTTAC | 0.178 |
| GCCGCTTA | 0.0462 |
| ATCTAAAA | 0.285 |
| AGGGAGGC | -0.122 |
| AAATCCGG | 0.0201 |
| ATACATAC | 0.134 |
| GTTTGAAA | 0.409 |
| GGCGGGGA | 0.407 |
| CAAAAGAA | 0.156 |
| GTGTTTGA | 0.301 |
| CACGAAAA | 0.243 |
| AAACAAGT | 0.149 |
| GCATTTAA | 0.12 |

| Sequence | PBM E-score |
| --- | --- |
| ATATTATG | 0.303 |
| CTAAAAGA | 0.0876 |
| CACTATGC | -0.0894 |
| CTGAAAAA | 0.0763 |
| TAACCCAA | 0.182 |
| GGTTACAC | -0.0834 |
| AAACATAG | 0.205 |
| ATTTAGCG | -0.0176 |
| AACTGAAC | 0.0813 |
| CTTTCAGA | 0.211 |
| AGGGGAGG | 0.348 |
| GCCCACCC | 0.344 |
| CCAGCTAC | -0.091 |
| ATTGAGAC | 0.122 |
| ATGGAAAA | 0.186 |
| AAAACAGC | 0.127 |
| AAGAAACG | 0.148 |
| ATCAAAAT | 0.192 |
| GTGATAAA | 0.131 |
| CAGGTTTA | 0.0837 |
| GCTGAAAA | 0.17 |
| TATCAACA | 0.149 |
| AACTATGT | -0.0705 |
| GAGTTGTA | -0.0493 |
| CACAGGTA | 0.0125 |

| Sequence | PBM E-score |
| --- | --- |
| GTGTTTCA | 0.489 |
| CGCGCTAC | 0.00148 |
| CCCGCCAC | 0.213 |
| AAGTTTCG | 0.175 |
| CTGGTTTC | 0.244 |
| ATTCAAAG | 0.145 |
| AAAAATAC | 0.25 |
| CGGCGAAC | 0.0131 |
| CAATATTA | 0.176 |
| ACGATTGA | 0.158 |
| AACATTTC | 0.0303 |
| TATTGAAA | 0.304 |
| AAAAGTTC | 0.0553 |
| TCCTAGCA | -0.0629 |
| TACTCCCA | 0.056 |
| CTGAAAAC | 0.0248 |
| ATGTTGCG | 0.139 |
| ACGGCAAT | 0.0277 |
| CAAAAATC | 0.123 |
| TCAAAAGA | 0.202 |
| TCAGTCAA | -0.0289 |
| ACAAACAA | 0.0589 |
| ATTGGGCG | -0.00653 |
| TCTGAACA | 0.0453 |
| TCAACTCA | 0.0748 |

| Sequence | PBM E-score |
| --- | --- |
| AGTTTCGC | 0.184 |
| CTATGAAA | 0.211 |
| CATGTTGC | -0.0677 |
| ATCCCCTC | 0.303 |
| TAAAAATA | 0.318 |
| AACTGAAA | 0.422 |
| ATTTATAA | 0.267 |
| CCTTTTAA | 0.0649 |
| CGCCCCAA | 0.296 |
| CCCAAAGA | 0.18 |
| AGTTGAAA | 0.19 |
| CATTTCAG | 0.0948 |
| ACCTAAAT | 0.11 |
| AAAACACA | 0.198 |
| TCTCAAAA | 0.275 |
| TGTCACAA | 0.3 |
| CAAACCTA | 0.0393 |
| AAACGGAG | 0.0885 |
| ATTTTCCC | 0.173 |
| GTTACAAA | 0.384 |
| CGTCACAA | 0.108 |
| GGTTTGAC | -0.0297 |
| CATGTTTC | 0.4 |
| ATGAAAAC | 0.349 |
| AAATAATC | 0.171 |

| Sequence | PBM E-score |
| --- | --- |
| ACGGCAAG | 0.0378 |
| ATTGAGAG | -0.0617 |
| TAGATCGA | 0.0552 |
| ACAGCCGT | -0.0628 |
| AAGCTCGT | -0.195 |
| ATTTGAAG | 0.0968 |
| ACGAAAGG | 0.0336 |
| CGCCGTCA | 0.0459 |
| ATTCAAAC | 0.279 |
| GTGTATCA | 0.301 |
| ATACTAGG | 0.119 |
| CAGTAGGG | -0.176 |
| TACGCAAA | -0.0817 |
| ACGAAACC | 0.242 |
| TAAATATA | 0.321 |
| AAACAGTG | 0.309 |
| AAACACTA | 0.273 |
| CTGTCAGA | 0.0092 |
| CTTGAACC | -0.0679 |
| ACTTGGAT | 0.0871 |
| TGAGACAA | 0.274 |
| GCATATCA | 0.0522 |
| ACCAAAAA | 0.27 |
| ATGTCTTA | 0.134 |
| ATTTAATC | 0.209 |

| Sequence | PBM E-score |
| --- | --- |
| AAAAATCT | 0.318 |
| CTAATATA | 0.0456 |
| GAAACAGA | 0.287 |
| AACTCAAA | 0.266 |
| CACTTTAA | 0.159 |
| AAATCTGC | 0.0398 |
| CTAAAAAC | 0.023 |
| CTGACTAA | -0.00263 |
| AATGAACC | 0.105 |
| AAGACCTA | -0.0739 |
| ATCACCGG | -0.0135 |
| GATATAAA | 0.0834 |
| AACGCACT | -0.0209 |
| CAGTAAGG | -0.0592 |
| CAGCGTCG | -0.0332 |
| AACAAACC | 0.116 |
| CACTTCAG | -0.198 |
| TACCAAAA | 0.204 |
| CCCGAACA | 0.128 |

From the supplement of paper PMC3334620
